Some test systems named below: NCI-H23 lung; NCI-H226 lung; NCI-H322M lung; HOP-62 NSCLC; NCI-H460 lung; HOP-92 NSCLC; NCI-H522 lung; A549/ATCC NSCLC; 786-0 renal; COLO 205 colon.
Common to all, as to experiment: NCI-60 one-dose screen, 48 h (100 = growth as untreated, 0 = no growth, -100 = all killed)
Holding throughout (details): 10 µM unless noted

SMILES strings stand for the structures. About 83,000 compounds went through this panel and 20% of them were active in at least one assay; those are over-represented in the sample as a whole.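 Method: cells in 96-well plates; compound added at one concentration; 48 h incubation; percent growth measured; values under 10 scored active.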 A number with no mark means an inactive call. Active and inactive are the calls of the source.

These results are taken from PubChem BioAssay (NCI).

For `C/C(=N\NC(=O)CSc1nc2ccccc2c(=O)n1Cc1ccc(S(N)(=O)=O)cc1)c1ccc(F)cc1`, the growth is 105% in the assay with NCI-H23 lung; 102% in the assay on NCI-H226 lung; 102% in the assay with NCI-H322M lung; 98.8% with HOP-62 NSCLC; 103% with NCI-H460 lung; 124% with HOP-92 NSCLC. Further, the growth with NCI-H522 lung is 18.1%; with A549/ATCC NSCLC it was 102%; with 786-0 renal, 104%; in the assay with COLO 205 colon, 115%.
With `Cc1ccc(-c2[nH][nH]c(=O)c2-c2nc3ccccc3s2)cc1`, the growth with NCI-H23 lung was 96.2%; in the assay on NCI-H226 lung, 95.1%; with NCI-H322M lung, 105%; with HOP-62 NSCLC it was 99.2%; with NCI-H460 lung it was 105%; in the assay on HOP-92 NSCLC, 105%. Further, the growth in the assay with NCI-H522 lung was 89.2%; in the assay with A549/ATCC NSCLC, 107%; in the assay on 786-0 renal, 101%; with COLO 205 colon, 106%.
In the case of `O=C(Nc1cccc(C(=O)N2CCc3ccc(Cl)cc32)c1)c1ccco1`, the growth in the assay with NCI-H23 lung was 62.4%; in the assay on NCI-H226 lung, 60.2%; in the assay with NCI-H322M lung, 65.2%; with HOP-62 NSCLC, 42.4%; with NCI-H460 lung, 15.8%; with HOP-92 NSCLC, 74.1%. For the same compound, the growth with NCI-H522 lung was 17.8%; with A549/ATCC NSCLC, 38.3%; in the assay on 786-0 renal, 40.5%; with COLO 205 colon it was 27.5%.
`N#Cc1c(NC(=O)NCc2ccccc2)sc2c1CCCC2`: the growth was 29% in the assay on NCI-H23 lung; 29.5% in the assay on NCI-H226 lung; 42.2% in the assay with NCI-H322M lung; 40.2% with HOP-62 NSCLC; 2.62% (active) in the assay with NCI-H460 lung; 42% with HOP-92 NSCLC. Moreover, the growth with NCI-H522 lung was 21.9%; in the assay with A549/ATCC NSCLC it was 28.5%; in the assay with 786-0 renal, 35.6%; in the assay on COLO 205 colon it was 10.1%.
`O=C1NN(C(=O)c2ccccc2)C(c2ccc(Cl)c(Cl)c2)=C/C1=C\c1ccc([N+](=O)[O-])cc1`: the growth was 85.3% with NCI-H23 lung; 88.7% with NCI-H226 lung; 98% in the assay on NCI-H322M lung; 101% with HOP-62 NSCLC; 83% in the assay on NCI-H460 lung; 3.02% (active) with HOP-92 NSCLC. In addition, the growth in the assay on NCI-H522 lung is 63.8%; in the assay on A549/ATCC NSCLC it was 96.2%; in the assay with 786-0 renal, 102%; in the assay on COLO 205 colon, 27.9%.
In the case of `CC(=O)[C@H]1CCC/C=C/[C@@H]2C[C@H](O)C[C@H]2[C@H](O)/C=C/C(=O)O1`, the growth was -5.21% (active) in the assay with NCI-H23 lung; -57.6% (active) in the assay on NCI-H226 lung; 29% with NCI-H322M lung; 25.4% with HOP-62 NSCLC; 6.67% (active) in the assay on NCI-H460 lung; 22.9% in the assay on HOP-92 NSCLC. Moreover, the growth in the assay on NCI-H522 lung is -41.2% (active); in the assay with A549/ATCC NSCLC, 20.5%; with 786-0 renal it was -48.3% (active); with COLO 205 colon it was -94.8% (active).
Consider `CCOC(=O)[C@@H]1CCCN(S(=O)(=O)c2ccc(S(=O)(=O)N(CC)CC)c(F)c2)C1`, for which the growth with NCI-H23 lung was 45.3%; with NCI-H226 lung, 72.6%; with NCI-H322M lung, 90.2%; in the assay on HOP-62 NSCLC, 74.6%; in the assay on NCI-H460 lung, 81.2%; in the assay with HOP-92 NSCLC it was 67.4%. In addition, the growth in the assay on NCI-H522 lung is 65.3%; in the assay on A549/ATCC NSCLC, 86.2%; in the assay on 786-0 renal, 70.7%; with COLO 205 colon it was 83.9%.
As for `CCNC(=O)Oc1ccc(/C(=C(\C)c2ccccc2)c2ccc(OCCCN(C)C)cc2)cc1`, the growth with NCI-H23 lung is 75.8%; in the assay with NCI-H226 lung, 99.2%; in the assay with NCI-H322M lung, 80.7%; in the assay on HOP-62 NSCLC it was 87.4%; in the assay with NCI-H460 lung it was 87.1%; in the assay on HOP-92 NSCLC it was 69.4%. In addition, the growth was 86.4% in the assay with NCI-H522 lung, 78.9% with A549/ATCC NSCLC, 64.2% in the assay with 786-0 renal and 54.5% in the assay with COLO 205 colon.
Consider `Nc1nc(Nc2ccccc2SSc2ccccc2Nc2nc(N)nc(-c3ccc(C(F)(F)F)cc3)n2)nc(-c2ccc(C(F)(F)F)cc2)n1`, for which the growth with NCI-H23 lung is 31.5%; with NCI-H226 lung, 55.3%; in the assay with NCI-H322M lung, 88.6%; in the assay with HOP-62 NSCLC it was 47.8%; in the assay with NCI-H460 lung, 40%; in the assay with HOP-92 NSCLC, 90.7%. Moreover, the growth in the assay with NCI-H522 lung was 80%; in the assay with A549/ATCC NSCLC, 5.2% (active); with 786-0 renal, 81.4%; in the assay on COLO 205 colon, 86.1%.
`COc1cc(-c2csc(NC(=O)c3cc(F)cc(C(F)(F)F)c3)n2)cc(OC)c1OC`: the growth with NCI-H23 lung is 49.8%; with NCI-H226 lung, 27.7%; in the assay on NCI-H322M lung it was 68%; with HOP-62 NSCLC, 39.3%; in the assay on NCI-H460 lung, 19.5%; with HOP-92 NSCLC, 51.2%. Besides, the growth is -10.8% (active) in the assay on NCI-H522 lung, 64.4% with A549/ATCC NSCLC, 29.4% with 786-0 renal and 25.5% in the assay with COLO 205 colon.
As for `CCN1CCN(CCNc2nccc(-c3c(-c4cccc(OC)c4)nc4occn34)n2)S1(=O)=O`, the growth is 105% with NCI-H23 lung; 92.2% in the assay on NCI-H226 lung; 111% in the assay with NCI-H322M lung; 129% in the assay on HOP-62 NSCLC; 96.7% with NCI-H460 lung; 84.5% with HOP-92 NSCLC. The growth is 89.5% in the assay with NCI-H522 lung, 101% with A549/ATCC NSCLC, 113% in the assay on 786-0 renal and 42.6% in the assay on COLO 205 colon.
As for `CCCN1[C@@H]2CC[C@H]1/C(=C\c1ccc(OC)c(OC)c1)C(=O)/C2=C/c1ccc(OC)c(OC)c1`, the growth in the assay on NCI-H23 lung is 23.8%; with NCI-H226 lung, 67.3%; in the assay with NCI-H322M lung, 46.7%; in the assay with HOP-62 NSCLC, 68.2%; in the assay on NCI-H460 lung, 39.6%; with HOP-92 NSCLC, 39.8%. In addition, the growth was 47.8% in the assay with NCI-H522 lung, 49.3% in the assay on A549/ATCC NSCLC, 63.8% with 786-0 renal and 51.4% in the assay on COLO 205 colon.
Take `Cc1ccc(C(=O)/C(=C\c2ccc([N+](=O)[O-])cc2)S(=O)Cc2ccc(Cl)cc2)cc1` (stereo not given): the growth with NCI-H23 lung was 41%; in the assay with NCI-H226 lung it was 66.4%; in the assay with NCI-H322M lung, 80.3%; with HOP-62 NSCLC, 46.7%; with NCI-H460 lung, 30%; in the assay on HOP-92 NSCLC, 64.8%. Further, the growth with NCI-H522 lung is -5.71% (active); in the assay with A549/ATCC NSCLC it was 84.1%; in the assay on 786-0 renal, -52.4% (active); in the assay on COLO 205 colon, 20.7%.
